Reference: PubChem BioAssay (NCATS)
Results filed as inconclusive are left out. Activity calls are given as the source filed them. The call rests on the fitted dose curve.

Test: qHTS Assay for Lipid Storage Modulators (AID 1519); on activity change, negative = inhibition: on the % scale 0 is the no-effect control and ±100 the full control effect
Conditions: Drosophila S3 cells, BODIPY lipid droplet/cell ratio, laser cytometry, cells loaded with oleic acid; for activity change, negative = inhibition: at 57.5 µM (top of the series)
Excerpt: NIH Molecular Libraries Probe Production Centers Network [MLPCN]
NIH Chemical Genomics Center [NCGC]
Assay Submitter (PI): Beller, Mathias; Max-Planck-Institut fur Biophysikalische Chemie
NCGC Assay Overview: Storing lipids as a reservoir for energy or the anabolism of elementary metabolites is a common feature of probably all cells and is conserved from bacteria to humans. The universal cellular lipid storage organelle is the so-called lipid storage droplet (LD). Although ubiquitous, LDs share a simple structure composed of a hydrophobic core that harbors the storage lipids, which is shielded by a droplet-specific phospholipid monolayer to which proteins are attached. The current model of LD biogenesis involves an incorporation of the lipid core into the membrane leaflets of the endoplasmic reticulum (ER) followed by a subsequent budding-like maturation of a LD, which ultimately pinches off. Once released, LD volume can increase by localized lipogenesis or fusion of existing droplets. Storage lipids are re-mobilized enzymatically by lipase activity. Lipase regulation in the adipocyte is heavily studied and involves multiple components including catecholamine signaling, the LD-associated proteins Perilipin and comparative gene identification-58 (CGI-58) and at least two lipases named hormone sensitive lipase (HSL) and adipocyte triglyceride lipase (ATGL). LD regulation outside of the adipocyte is poorly understood and only few components are known. However, there is an urgent need to learn more about ectopic fat depots as mislocalized storage of lipids, for example in the liver or muscle, is an eminent health problem associated with insulin resistance or the metabolic syndrome. We developed a laser-scanning cytometer assay to enable 1,536-well screening and combined the results of the small molecules screen with an RNAi database based on lipid storage.
NCGC Assay Protocol Summary:
We dispensed 4 uL of cells at 1.25 x 10^6 cells/mL into LoBase Aurora COC 1,536-well plates (black walled, clear bottom) with a bottle-valve solenoid-based dispenser (Aurora) to obtain 5,000 cells/well. Triacsin C (Sigma-Aldrich T-4540), an inhibitor of long-chain fatty acyl CoA synthetase that blocks synthesis of triglycerides, was used as a positive control for lipid under-storage. A total of 23 nL of compound solution of different concentrations were transferred to the assay plates using a Kalypsys pin tool equipped with a 1,536-pin array containing 10-nL slotted pins (FP1S10, 0.457-mm diameter, 50.8 mm long; V&P Scientific). One microliter of oleic acid (400 uM) was added, and the plate was lidded with stainless steel rubber gasket lined lids containing pinholes. […] Fluorescence was detected by excitation of the fluorophores with a 488-nm laser on an Acumen Explorer (TTP Lab Tech). The total intensity in channel 1 (500-530 nm) reflected lipid droplet accumulation. […] The ratio of the total intensity in PMT channel 1 over total intensity of channel 3 was also calculated. Percent activity was computed relative to an internal control (100% inhibited lipid droplet deposition due to the presence of 20 uM Triacsin C), which was added to 32 wells/plate.

[1] = measured here: cell count channel max response
[2] = measured here: lipid channel max response

| Structure (SMILES) | activity change, negative = inhibition | max response [1] [%] | max response [2] [%] |
| --- | --- | --- | --- |
| Cc1noc(C)c1C(=O)N1CCC[C@@]2(CCN(C(=O)Nc3cccc(F)c3)C2)C1 | 3.82% (inactive) | 8.32 | 13.6 |
| O=S(=O)(c1ccccc1)N1CCC[C@@]2(CCN(c3ccncc3)C2)C1 | 0.287% (inactive) | 4.65 | 6.49 |
| CC(C)NC(=O)N1CCCC2(CCN(C(=O)c3ccncc3)CC2)C1 | 3.7% (inactive) | 13.8 | 22 |
| CN(C)c1ncc2nc(-c3ccccc3)c(=O)n(Cc3ccc(F)cc3)c2n1 | 0.549% (inactive) | 7.88 | 4.69 |
| CN1CCN(c2ncc3nc(-c4ccc(F)cc4)c(=O)n(Cc4cccs4)c3n2)CC1 | -3.43% (inactive) | 8.36 | 0.564 |
| Cn1cccc1C(=O)N1CCC[C@@]2(CCN(c3ccccn3)C2)C1 | 4.31% (inactive) | 20 | 28 |
| COCCNc1cc(-c2ccccc2CN(C)C)ncn1 | 4.45% (inactive) | 21.8 | 24.8 |
| Cc1noc(C)c1-c1cc(N2CCN(C)CC2)ncn1 | 3.89% (inactive) | 22.8 | 26.7 |
| CNc1ccnc(-c2c(C)noc2C)n1 | 4.8% (inactive) | -12.7 | -8.12 |
| COc1ccc(NC(=O)N2CC3(CCN(S(C)(=O)=O)CC3)C2)cc1 | 4.64% (inactive) | -10.6 | -5.17 |
| COc1ccc(-n2c(=O)cnc3cnc(N4CCOCC4)nc32)cc1 | 6.91% (inactive) | 0.0679 | 8.45 |
| Cc1noc(C)c1-c1cc(Nc2ccc(F)cc2)ncn1 | 8.49% (inactive) | 3.61 | 10.9 |
| O=C(c1ccco1)N1CCC2(CC1)CCN(c1ccccc1)CC2 | 1.71% (inactive) | 23.3 | 29.9 |
| Cc1noc(C)c1C(=O)N1CCC2(CCCN(C(=O)NC(C)C)C2)CC1 | 6.76% (inactive) | 0.437 | 10.1 |
